Experimental data taken from PubChem BioAssay (EPA / NIEHS).
Calls of active or inactive are those of the source. Rule for the calls: active = hit-call score of the fitted dose curve at least 0.9, where 1 is the maximum; inactive = score below 0.9.

Each compound was assayed on ABC Transporter (ABCB11), ABCB11 (gene 8647) (assay: LTEA_HepaRG_ABCB11: Life Technologies and Expression Analysis (LTEA) Assay for ABC Transporter (ABCB11) using HepaRG (AID 2283463)). Settings: mRNA level, 48 h; actives raise or lower the signal.
In short: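 ABCB11 transcript levels are read by Fluidigm TaqMan qRT-PCR after 48 h chemical treatment of human HepaRG cells. Concentrations span 100 uM downward in half-log steps with 0.5% DMSO; gain or loss is fitted against DMSO controls.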

Q: With CCCCC(O)(Cn1cncn1)c1ccc(Cl)cc1Cl (stereo unspecified) as the compound, how does the AC50 read?
A: Its AC50 is 68.6 µM (active).

Q: How did the outcome turn out when CC(C)N1C(=O)c2ccccc2NS1(=O)=O was run?
A: Its outcome is “inactive”.

Q: For O=C(Nc1ccccc1-c1ccc(Cl)cc1)c1cccnc1Cl, which AC50 is on record?
A: Its AC50 is 0.921 µM (active).

Q: Which outcome does the source give for N#CN=C1SCCN1Cc1ccc(Cl)nc1 here?
A: Its outcome is “inactive”.

Q: For CCNC(=O)NC(=O)C(C#N)=NOC, which outcome is on record?
A: Its outcome is “inactive”.

Q: For Cc1c(COC(=O)[C@@H]2[C@H](/C=C(\Cl)C(F)(F)F)C2(C)C)cccc1-c1ccccc1, which outcome is on record?
A: Its outcome is “inactive”.

Q: With C=C(C)CN(CC)c1c([N+](=O)[O-])cc(C(F)(F)F)cc1[N+](=O)[O-] as the compound, how does the outcome read?
A: Its outcome is “inactive”.

Q: With CC(C)C1(C)N=C(c2ncccc2C(=O)O)NC1=O (stereo unspecified) as the compound, how does the outcome read?
A: The outcome was “inactive”.

Q: CCCC(=NOCC)C1=C(O)CC(CC(C)SCC)CC1=O (stereo unspecified) was tested. Which outcome did it give?
A: The outcome was “inactive”.

Q: How did the AC50 turn out when O=C1C2CC=CCC2C(=O)N1SC(Cl)(Cl)Cl (stereo unspecified) was run?
A: The AC50 was 57.6 µM (active).

Q: COCc1cnc(C2=NC(C)(C(C)C)C(=O)N2)c(C(=O)O)c1 (stereo unspecified) was tested. Which outcome did it give?
A: The outcome was “inactive”.

Q: Which outcome does the source give for Cc1nc(N(C)C)nc(OC(=O)N(C)C)c1C here?
A: The outcome was “inactive”.

Q: How did the AC50 turn out when CC(C)N1C(=O)N(c2ccccc2)CSC1=NC(C)(C)C was run?
A: The AC50 was 94.4 µM (active).

Q: With Clc1cccc(C(Cl)(Cl)Cl)n1 as the compound, how does the outcome read?
A: The outcome was “inactive”.

Q: CC1(C)CON(Cc2ccccc2Cl)C1=O was tested. Which outcome did it give?
A: The outcome was “inactive”.

Q: CN/C(=N\[N+](=O)[O-])NCc1cnc(Cl)s1 was tested. Which outcome did it give?
A: The outcome was “inactive”.

Q: For Cc1ccc(N=CN(C)C=Nc2ccc(C)cc2C)c(C)c1, which outcome is on record?
A: The outcome was “inactive”.

Q: Which outcome does the source give for CCN(CC)c1nc(C)cc(OP(=S)(OC)OC)n1 here?
A: The outcome was “inactive”.

Q: How did the AC50 turn out when COCC(C)N(C(=O)CCl)c1c(C)csc1C (stereo unspecified) was run?
A: The AC50 was 50 µM (active).

Q: How did the AC50 turn out when CCOc1nc(C(Cl)(Cl)Cl)ns1 was run?
A: Its AC50 is 1.08 µM (active).

Q: For CCC(C)n1c(=O)[nH]c(C)c(Br)c1=O (stereo unspecified), which AC50 is on record?
A: The AC50 was 30 µM (active).

Q: Nc1cnn(-c2ccccc2)c(=O)c1Cl was tested. Which outcome did it give?
A: Its outcome is “inactive”.

Q: How did the outcome turn out when N#Cc1c(Cl)cccc1Cl was run?
A: Its outcome is “inactive”.

Q: For CCN(CC)C(=O)C(C)Oc1cccc2ccccc12 (stereo unspecified), which AC50 is on record?
A: The AC50 was 50 µM (active).

Q: How did the outcome turn out when CC1(C)C(C(=O)OC(C#N)c2cccc(Oc3ccccc3)c2)C1(C)C (stereo unspecified) was run?
A: Its outcome is “inactive”.

Q: With CC(C)Nc1nc(Cl)nc(NC(C)C)n1 as the compound, how does the AC50 read?
A: The AC50 was 73.3 µM (active).

Q: With N#Cc1c[nH]cc1-c1cccc2c1OC(F)(F)O2 as the compound, how does the AC50 read?
A: The AC50 was 44.8 µM (active).

Q: For Cn1c(-c2ccccc2)cc(-c2ccccc2)[n+]1C, which AC50 is on record?
A: The AC50 was 24.4 µM (active).

Q: With CCCN(CC)CC1COC2(CCC(C(C)(C)C)CC2)O1 (stereo unspecified) as the compound, how does the outcome read?
A: The outcome was “inactive”.

Q: For CCNP(=S)(OC)O/C(C)=C/C(=O)OC(C)C (stereo unspecified), which outcome is on record?
A: Its outcome is “inactive”.

Q: How did the outcome turn out when CS(=O)(=O)c1ccc(C(=O)C2C(=O)CCCC2=O)c([N+](=O)[O-])c1 was run?
A: Its outcome is “inactive”.

Q: With COP(=S)(OC)Oc1ccc([N+](=O)[O-])c(C)c1 as the compound, how does the outcome read?
A: Its outcome is “inactive”.

Q: With COC(=O)NC(=S)Nc1ccccc1NC(=S)NC(=O)OC as the compound, how does the outcome read?
A: Its outcome is “inactive”.

Q: For COc1cc(Cl)c(OC)cc1Cl, which outcome is on record?
A: Its outcome is “inactive”.

Q: With CC(C)(C)C(=O)C(Oc1ccc(Cl)cc1)n1cncn1 (stereo unspecified) as the compound, how does the outcome read?
A: The outcome was “inactive”.

Q: Which outcome does the source give for CCCCOCN(C(=O)CCl)c1c(CC)cccc1CC here?
A: Its outcome is “inactive”.

The compounds below were run on ABC Transporter (ABCC2), ABCC2 (gene 1244) (assay: LTEA_HepaRG_ABCC2: Life Technologies and Expression Analysis (LTEA) Assay for ABC Transporter (ABCC2) using HepaRG (AID 2283464)). Settings: mRNA level, 48 h; actives raise or lower the signal.
In short: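 Endpoint is ABCC2 transcript level from qRT-PCR, normalized to three housekeeping genes and fitted bidirectionally relative to DMSO. Human HepaRG cells received test chemical for 48 h at up to 100 uM (8 points, half-log steps, 0.5% DMSO), duplicate wells.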

Q: With CCCCC(O)(Cn1cncn1)c1ccc(Cl)cc1Cl (stereo unspecified) as the compound, how does the AC50 read?
A: Its AC50 is 79.9 µM (active).

Q: How did the outcome turn out when CC(C)N1C(=O)c2ccccc2NS1(=O)=O was run?
A: Its outcome is “inactive”.

Q: O=C(Nc1ccccc1-c1ccc(Cl)cc1)c1cccnc1Cl was tested. Which outcome did it give?
A: Its outcome is “inactive”.

Q: Which outcome does the source give for N#CN=C1SCCN1Cc1ccc(Cl)nc1 here?
A: The outcome was “inactive”.

Q: CCNC(=O)NC(=O)C(C#N)=NOC was tested. Which outcome did it give?
A: The outcome was “inactive”.

Q: Which outcome does the source give for Cc1c(COC(=O)[C@@H]2[C@H](/C=C(\Cl)C(F)(F)F)C2(C)C)cccc1-c1ccccc1 here?
A: The outcome was “inactive”.

Q: For C=C(C)CN(CC)c1c([N+](=O)[O-])cc(C(F)(F)F)cc1[N+](=O)[O-], which outcome is on record?
A: Its outcome is “inactive”.

Q: CC(C)C1(C)N=C(c2ncccc2C(=O)O)NC1=O (stereo unspecified) was tested. Which outcome did it give?
A: Its outcome is “inactive”.

Q: How did the outcome turn out when CCCC(=NOCC)C1=C(O)CC(CC(C)SCC)CC1=O (stereo unspecified) was run?
A: The outcome was “inactive”.

Q: How did the outcome turn out when O=C1C2CC=CCC2C(=O)N1SC(Cl)(Cl)Cl (stereo unspecified) was run?
A: Its outcome is “inactive”.

Q: COCc1cnc(C2=NC(C)(C(C)C)C(=O)N2)c(C(=O)O)c1 (stereo unspecified) was tested. Which outcome did it give?
A: The outcome was “inactive”.

Q: Cc1nc(N(C)C)nc(OC(=O)N(C)C)c1C was tested. Which outcome did it give?
A: Its outcome is “inactive”.

Q: With CC(C)N1C(=O)N(c2ccccc2)CSC1=NC(C)(C)C as the compound, how does the outcome read?
A: The outcome was “inactive”.

Q: How did the outcome turn out when Clc1cccc(C(Cl)(Cl)Cl)n1 was run?
A: Its outcome is “inactive”.

Q: With CC1(C)CON(Cc2ccccc2Cl)C1=O as the compound, how does the AC50 read?
A: The AC50 was 18.4 µM (active).

Q: Which outcome does the source give for CN/C(=N\[N+](=O)[O-])NCc1cnc(Cl)s1 here?
A: The outcome was “inactive”.

Q: With Cc1ccc(N=CN(C)C=Nc2ccc(C)cc2C)c(C)c1 as the compound, how does the outcome read?
A: Its outcome is “inactive”.

Q: Which AC50 does the source give for CCN(CC)c1nc(C)cc(OP(=S)(OC)OC)n1 here?
A: Its AC50 is 19.9 µM (active).

Q: With COCC(C)N(C(=O)CCl)c1c(C)csc1C (stereo unspecified) as the compound, how does the AC50 read?
A: The AC50 was 32.6 µM (active).

Q: For CCOc1nc(C(Cl)(Cl)Cl)ns1, which outcome is on record?
A: Its outcome is “inactive”.

Q: With CCC(C)n1c(=O)[nH]c(C)c(Br)c1=O (stereo unspecified) as the compound, how does the outcome read?
A: Its outcome is “inactive”.

Q: For Nc1cnn(-c2ccccc2)c(=O)c1Cl, which outcome is on record?
A: Its outcome is “inactive”.

Q: N#Cc1c(Cl)cccc1Cl was tested. Which outcome did it give?
A: The outcome was “inactive”.

Q: With CCN(CC)C(=O)C(C)Oc1cccc2ccccc12 (stereo unspecified) as the compound, how does the outcome read?
A: The outcome was “inactive”.

Q: CC1(C)C(C(=O)OC(C#N)c2cccc(Oc3ccccc3)c2)C1(C)C (stereo unspecified) was tested. Which outcome did it give?
A: The outcome was “inactive”.

Q: CC(C)Nc1nc(Cl)nc(NC(C)C)n1 was tested. Which AC50 did it give?
A: Its AC50 is 9.77 µM (active).

Q: N#Cc1c[nH]cc1-c1cccc2c1OC(F)(F)O2 was tested. Which outcome did it give?
A: The outcome was “inactive”.

Q: For Cn1c(-c2ccccc2)cc(-c2ccccc2)[n+]1C, which AC50 is on record?
A: The AC50 was 62.6 µM (active).

Q: CCCN(CC)CC1COC2(CCC(C(C)(C)C)CC2)O1 (stereo unspecified) was tested. Which outcome did it give?
A: Its outcome is “inactive”.

Q: With CCNP(=S)(OC)O/C(C)=C/C(=O)OC(C)C (stereo unspecified) as the compound, how does the AC50 read?
A: The AC50 was 13.1 µM (active).

Q: For CS(=O)(=O)c1ccc(C(=O)C2C(=O)CCCC2=O)c([N+](=O)[O-])c1, which outcome is on record?
A: The outcome was “inactive”.

Q: With COP(=S)(OC)Oc1ccc([N+](=O)[O-])c(C)c1 as the compound, how does the outcome read?
A: Its outcome is “inactive”.

Q: With COC(=O)NC(=S)Nc1ccccc1NC(=S)NC(=O)OC as the compound, how does the AC50 read?
A: Its AC50 is 35.4 µM (active).

Q: Which AC50 does the source give for CC(C)(C)C(=O)C(Oc1ccc(Cl)cc1)n1cncn1 (stereo unspecified) here?
A: The AC50 was 16.8 µM (active).

Q: With CCCCOCN(C(=O)CCl)c1c(CC)cccc1CC as the compound, how does the outcome read?
A: The outcome was “inactive”.
